Assay in all cases: PBM; 200 nM protein, PBS
Settings in all cases: dsDNA, one strand shown

Test [1] deals with HOXB9 (Homo sapiens, UniProt P17482 171-250, T197M).
Test [2] has as its target HOXB9 (Homo sapiens, UniProt P17482 171-250).
Test [3] concerns the target MSX2 (Homo sapiens, UniProt P35548 130-214, R199I).
In test [4] the target is MSX2 (Homo sapiens, UniProt P35548 130-214).
For test [5], the target named is HOXB9 (Homo sapiens, UniProt P17482 171-250, R186Q).
Test [6] concerns the target MSX2 (Homo sapiens, UniProt P35548 130-214, F161Y).
In test [7] the target is HOXD13 (Homo sapiens, UniProt P35453 263-343, T313R).
Sequence of HOXD13 (Homo sapiens, UniProt P35453 263-343, T313R) (P35453 263-343 T313R): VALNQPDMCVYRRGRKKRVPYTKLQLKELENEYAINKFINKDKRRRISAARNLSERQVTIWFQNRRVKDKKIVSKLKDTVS
For a further test, the target named is PITX2 (Homo sapiens, UniProt Q99697 72-157).
In test [8] the target is HOXD13 (Homo sapiens, UniProt P35453 263-343).
Sequence of HOXD13 (Homo sapiens, UniProt P35453 263-343) (P35453 263-343): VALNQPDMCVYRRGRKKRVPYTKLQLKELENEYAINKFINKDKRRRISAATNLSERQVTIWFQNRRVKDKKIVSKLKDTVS
For test [9], the target named is HOXD13 (Homo sapiens, UniProt P35453 263-343, T313A).
Sequence of HOXD13 (Homo sapiens, UniProt P35453 263-343, T313A) (P35453 263-343 T313A): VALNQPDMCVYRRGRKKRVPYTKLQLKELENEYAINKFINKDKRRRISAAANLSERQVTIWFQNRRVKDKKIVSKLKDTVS
The target of a further test is ALX3 (Homo sapiens, UniProt O95076 139-225, N203Q).
Sequence of ALX3 (O95076 139-225 N203Q): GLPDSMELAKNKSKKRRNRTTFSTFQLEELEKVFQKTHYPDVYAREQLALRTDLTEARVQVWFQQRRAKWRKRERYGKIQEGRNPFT
Test [10] concerns the target NKX3-2 (Homo sapiens, UniProt P78367 192-278, P234S).
Test [11] concerns the target NKX3-2 (Homo sapiens, UniProt P78367 192-278).

Sequence of HOXB9 (Homo sapiens, UniProt P17482 171-250, R186Q) (P17482 171-250 R186Q): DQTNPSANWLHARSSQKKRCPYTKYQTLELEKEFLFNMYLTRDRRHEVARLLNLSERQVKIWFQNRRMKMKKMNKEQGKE
Sequence of HOXB9 (Homo sapiens, UniProt P17482 171-250, T197M) (P17482 171-250 T197M): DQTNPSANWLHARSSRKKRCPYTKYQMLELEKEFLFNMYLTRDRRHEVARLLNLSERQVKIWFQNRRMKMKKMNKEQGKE
Sequence of HOXB9 (Homo sapiens, UniProt P17482 171-250) (P17482 171-250): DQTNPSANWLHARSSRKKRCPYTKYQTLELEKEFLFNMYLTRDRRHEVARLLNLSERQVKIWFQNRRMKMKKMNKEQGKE
Sequence of NKX3-2 (Homo sapiens, UniProt P78367 192-278, P234S) (P78367 192-278 P234S): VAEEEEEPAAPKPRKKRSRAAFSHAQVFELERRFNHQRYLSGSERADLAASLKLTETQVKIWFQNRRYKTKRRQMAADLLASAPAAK
Sequence of NKX3-2 (Homo sapiens, UniProt P78367 192-278) (P78367 192-278): as the sequence (P78367 192-278 P234S) above, with S43P counted along it
Sequence of MSX2 (Homo sapiens, UniProt P35548 130-214) (P35548 130-214): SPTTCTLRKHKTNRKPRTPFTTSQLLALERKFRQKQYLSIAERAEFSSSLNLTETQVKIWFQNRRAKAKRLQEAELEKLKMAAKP
Sequence of MSX2 (Homo sapiens, UniProt P35548 130-214, F161Y) (P35548 130-214 F161Y): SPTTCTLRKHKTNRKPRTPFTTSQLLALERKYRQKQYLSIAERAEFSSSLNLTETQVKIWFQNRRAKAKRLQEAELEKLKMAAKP
Sequence of MSX2 (Homo sapiens, UniProt P35548 130-214, R199I) (P35548 130-214 R199I): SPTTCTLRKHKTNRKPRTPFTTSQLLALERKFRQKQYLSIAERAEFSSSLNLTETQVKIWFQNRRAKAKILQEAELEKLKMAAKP

Take CTGGCGTC: the binding signal with HOXB9 [1] is 8.43 upbm affinity estimate (log intensity, higher = more binding, comparable within an allelic series); with HOXB9 [2], 8.27 upbm affinity estimate (log intensity, higher = more binding, comparable within an allelic series); in the test with MSX2 [3], 9.45 upbm affinity estimate (log intensity, higher = more binding, comparable within an allelic series); in the test with MSX2 [4] it was 9.51 upbm affinity estimate (log intensity, higher = more binding, comparable within an allelic series); with HOXB9 [5], 8.34 upbm affinity estimate (log intensity, higher = more binding, comparable within an allelic series); with MSX2 [6], 9.44 upbm affinity estimate (log intensity, higher = more binding, comparable within an allelic series).
On to AGACGCGG, for which the binding signal was 8.63 upbm affinity estimate (log intensity, higher = more binding, comparable within an allelic series) in the test with HOXB9 [1]; 8.58 upbm affinity estimate (log intensity, higher = more binding, comparable within an allelic series) with HOXB9 [2]; 8.55 upbm affinity estimate (log intensity, higher = more binding, comparable within an allelic series) with HOXB9 [5].
As for AGCATCCG, the binding signal with HOXB9 [1] is 8.64 upbm affinity estimate (log intensity, higher = more binding, comparable within an allelic series); with HOXB9 [2], 8.73 upbm affinity estimate (log intensity, higher = more binding, comparable within an allelic series); in the test with HOXB9 [5], 8.71 upbm affinity estimate (log intensity, higher = more binding, comparable within an allelic series).
With AAGTTATC, the binding signal with HOXB9 [1] is 9.1 upbm affinity estimate (log intensity, higher = more binding, comparable within an allelic series); in the test with HOXB9 [2], 9.66 upbm affinity estimate (log intensity, higher = more binding, comparable within an allelic series).
In the case of GCAGGCCC, the binding signal is 8.19 upbm affinity estimate (log intensity, higher = more binding, comparable within an allelic series) with HOXB9 [1]; 8.31 upbm affinity estimate (log intensity, higher = more binding, comparable within an allelic series) in the test with HOXB9 [2]; 9.4 upbm affinity estimate (log intensity, higher = more binding, comparable within an allelic series) with HOXD13 [7]; 7.9 upbm affinity estimate (log intensity, higher = more binding, comparable within an allelic series) with PITX2; 9.64 upbm affinity estimate (log intensity, higher = more binding, comparable within an allelic series) with HOXD13 [8]; 9.61 upbm affinity estimate (log intensity, higher = more binding, comparable within an allelic series) with HOXD13 [9]. For the same sequence, the binding signal with HOXB9 [5] was 8.26 upbm affinity estimate (log intensity, higher = more binding, comparable within an allelic series).
Turning to GTCCGGCA, the binding signal in the test with HOXB9 [1] was 8.68 upbm affinity estimate (log intensity, higher = more binding, comparable within an allelic series); in the test with HOXB9 [2], 8.51 upbm affinity estimate (log intensity, higher = more binding, comparable within an allelic series); in the test with HOXB9 [5], 8.52 upbm affinity estimate (log intensity, higher = more binding, comparable within an allelic series).
On to CCACGTCG, for which the binding signal with HOXB9 [1] was 8.7 upbm affinity estimate (log intensity, higher = more binding, comparable within an allelic series); with HOXB9 [2], 8.53 upbm affinity estimate (log intensity, higher = more binding, comparable within an allelic series); with HOXB9 [5], 8.57 upbm affinity estimate (log intensity, higher = more binding, comparable within an allelic series).
For the sequence CGTCCGAC, the binding signal with HOXB9 [1] was 8.56 upbm affinity estimate (log intensity, higher = more binding, comparable within an allelic series); with HOXB9 [2] it was 8.39 upbm affinity estimate (log intensity, higher = more binding, comparable within an allelic series); in the test with HOXB9 [5] it was 8.45 upbm affinity estimate (log intensity, higher = more binding, comparable within an allelic series).
As to GCACCGCC, the binding signal in the test with HOXB9 [1] was 8.24 upbm affinity estimate (log intensity, higher = more binding, comparable within an allelic series); with HOXB9 [2], 8.35 upbm affinity estimate (log intensity, higher = more binding, comparable within an allelic series); with HOXB9 [5], 8.25 upbm affinity estimate (log intensity, higher = more binding, comparable within an allelic series).
As to GGAGCTAC, the binding signal with HOXB9 [1] was 8.61 upbm affinity estimate (log intensity, higher = more binding, comparable within an allelic series); with HOXB9 [2], 8.26 upbm affinity estimate (log intensity, higher = more binding, comparable within an allelic series); in the test with HOXB9 [5], 8.53 upbm affinity estimate (log intensity, higher = more binding, comparable within an allelic series).
With CCCGTCTC, the binding signal in the test with HOXB9 [1] is 8.46 upbm affinity estimate (log intensity, higher = more binding, comparable within an allelic series); with HOXB9 [2] it was 8.32 upbm affinity estimate (log intensity, higher = more binding, comparable within an allelic series); in the test with HOXB9 [5], 8.4 upbm affinity estimate (log intensity, higher = more binding, comparable within an allelic series).
For CAGGGGCC, the binding signal was 8.21 upbm affinity estimate (log intensity, higher = more binding, comparable within an allelic series) with HOXB9 [1]; 8.25 upbm affinity estimate (log intensity, higher = more binding, comparable within an allelic series) in the test with HOXB9 [2]; 8.25 upbm affinity estimate (log intensity, higher = more binding, comparable within an allelic series) with HOXB9 [5].
On to GCCGCAGA, for which the binding signal was 8.65 upbm affinity estimate (log intensity, higher = more binding, comparable within an allelic series) in the test with HOXB9 [1]; 8.62 upbm affinity estimate (log intensity, higher = more binding, comparable within an allelic series) with HOXB9 [2]; 8.62 upbm affinity estimate (log intensity, higher = more binding, comparable within an allelic series) with HOXB9 [5].
Turning to GAAGCGGC, the binding signal in the test with HOXB9 [1] is 8.49 upbm affinity estimate (log intensity, higher = more binding, comparable within an allelic series); with HOXB9 [2], 8.36 upbm affinity estimate (log intensity, higher = more binding, comparable within an allelic series); in the test with HOXB9 [5], 8.37 upbm affinity estimate (log intensity, higher = more binding, comparable within an allelic series).
For GGACCTAC, the binding signal in the test with HOXB9 [1] was 8.72 upbm affinity estimate (log intensity, higher = more binding, comparable within an allelic series); with HOXB9 [2], 8.47 upbm affinity estimate (log intensity, higher = more binding, comparable within an allelic series); in the test with HOXB9 [5] it was 8.62 upbm affinity estimate (log intensity, higher = more binding, comparable within an allelic series).
On to GGCTCCGA, for which the binding signal was 8.49 upbm affinity estimate (log intensity, higher = more binding, comparable within an allelic series) with HOXB9 [1]; 8.4 upbm affinity estimate (log intensity, higher = more binding, comparable within an allelic series) with HOXB9 [2]; 8.41 upbm affinity estimate (log intensity, higher = more binding, comparable within an allelic series) with HOXB9 [5].
As for GAGCGCAA, the binding signal in the test with HOXB9 [1] is 8.55 upbm affinity estimate (log intensity, higher = more binding, comparable within an allelic series); with HOXB9 [2], 8.29 upbm affinity estimate (log intensity, higher = more binding, comparable within an allelic series); in the test with HOXB9 [5] it was 8.48 upbm affinity estimate (log intensity, higher = more binding, comparable within an allelic series).
As for CGTGGACC, the binding signal with HOXB9 [1] is 8.66 upbm affinity estimate (log intensity, higher = more binding, comparable within an allelic series); with HOXB9 [2] it was 8.61 upbm affinity estimate (log intensity, higher = more binding, comparable within an allelic series); with HOXB9 [5], 8.63 upbm affinity estimate (log intensity, higher = more binding, comparable within an allelic series).
Consider AGCGCGCC, for which the binding signal in the test with HOXB9 [1] is 8.57 upbm affinity estimate (log intensity, higher = more binding, comparable within an allelic series); with HOXB9 [2], 8.53 upbm affinity estimate (log intensity, higher = more binding, comparable within an allelic series); with HOXB9 [5], 8.54 upbm affinity estimate (log intensity, higher = more binding, comparable within an allelic series).
With ATTAACAA, the binding signal in the test with HOXB9 [1] is 9.96 upbm affinity estimate (log intensity, higher = more binding, comparable within an allelic series); with ALX3, 8.57 upbm affinity estimate (log intensity, higher = more binding, comparable within an allelic series).
In the case of ACCGGCCA, the binding signal with HOXB9 [1] was 8.45 upbm affinity estimate (log intensity, higher = more binding, comparable within an allelic series); with HOXB9 [2], 8.55 upbm affinity estimate (log intensity, higher = more binding, comparable within an allelic series); with HOXB9 [5], 8.63 upbm affinity estimate (log intensity, higher = more binding, comparable within an allelic series).
In the case of CGAAGGAC, the binding signal is 8.68 upbm affinity estimate (log intensity, higher = more binding, comparable within an allelic series) in the test with HOXB9 [1]; 8.57 upbm affinity estimate (log intensity, higher = more binding, comparable within an allelic series) with HOXB9 [2]; 8.58 upbm affinity estimate (log intensity, higher = more binding, comparable within an allelic series) with HOXB9 [5].
In the case of CCACGCCG, the binding signal with HOXB9 [1] was 8.48 upbm affinity estimate (log intensity, higher = more binding, comparable within an allelic series); with HOXB9 [2] it was 8.38 upbm affinity estimate (log intensity, higher = more binding, comparable within an allelic series); with HOXB9 [5] it was 8.41 upbm affinity estimate (log intensity, higher = more binding, comparable within an allelic series).
CCCCGGAC: the binding signal was 8.48 upbm affinity estimate (log intensity, higher = more binding, comparable within an allelic series) with HOXB9 [1]; 8.48 upbm affinity estimate (log intensity, higher = more binding, comparable within an allelic series) with HOXB9 [2]; 8.49 upbm affinity estimate (log intensity, higher = more binding, comparable within an allelic series) with HOXB9 [5].
In the case of AGGGCGTG, the binding signal with HOXB9 [1] was 8.57 upbm affinity estimate (log intensity, higher = more binding, comparable within an allelic series); with HOXB9 [2], 8.4 upbm affinity estimate (log intensity, higher = more binding, comparable within an allelic series); with HOXB9 [5] it was 8.53 upbm affinity estimate (log intensity, higher = more binding, comparable within an allelic series).
For the sequence CGCCGGGA, the binding signal with HOXB9 [1] was 8.5 upbm affinity estimate (log intensity, higher = more binding, comparable within an allelic series); with HOXB9 [2], 8.44 upbm affinity estimate (log intensity, higher = more binding, comparable within an allelic series); with HOXB9 [5], 8.47 upbm affinity estimate (log intensity, higher = more binding, comparable within an allelic series); with NKX3-2 [10], 10.5 upbm affinity estimate (log intensity, higher = more binding, comparable within an allelic series); in the test with NKX3-2 [11] it was 10.5 upbm affinity estimate (log intensity, higher = more binding, comparable within an allelic series).
Regarding CACGCCTC, the binding signal is 8.36 upbm affinity estimate (log intensity, higher = more binding, comparable within an allelic series) in the test with HOXB9 [1]; 8.42 upbm affinity estimate (log intensity, higher = more binding, comparable within an allelic series) with HOXB9 [2]; 8.39 upbm affinity estimate (log intensity, higher = more binding, comparable within an allelic series) with HOXB9 [5].
Regarding CCCCTCGA, the binding signal was 8.73 upbm affinity estimate (log intensity, higher = more binding, comparable within an allelic series) with HOXB9 [1]; 8.55 upbm affinity estimate (log intensity, higher = more binding, comparable within an allelic series) in the test with HOXB9 [2]; 8.57 upbm affinity estimate (log intensity, higher = more binding, comparable within an allelic series) in the test with HOXB9 [5].
As to ACCGGCCT, the binding signal in the test with HOXB9 [1] was 8.37 upbm affinity estimate (log intensity, higher = more binding, comparable within an allelic series); with HOXB9 [2], 8.52 upbm affinity estimate (log intensity, higher = more binding, comparable within an allelic series); in the test with HOXB9 [5], 8.47 upbm affinity estimate (log intensity, higher = more binding, comparable within an allelic series); with NKX3-2 [10], 10.6 upbm affinity estimate (log intensity, higher = more binding, comparable within an allelic series); with NKX3-2 [11], 10.5 upbm affinity estimate (log intensity, higher = more binding, comparable within an allelic series).
Consider CCAGACCG, for which the binding signal with HOXB9 [1] is 8.54 upbm affinity estimate (log intensity, higher = more binding, comparable within an allelic series); with HOXB9 [2], 8.51 upbm affinity estimate (log intensity, higher = more binding, comparable within an allelic series); with HOXB9 [5], 8.43 upbm affinity estimate (log intensity, higher = more binding, comparable within an allelic series).
With GCCGGGCC, the binding signal with HOXB9 [1] was 8.36 upbm affinity estimate (log intensity, higher = more binding, comparable within an allelic series); with HOXB9 [2], 8.42 upbm affinity estimate (log intensity, higher = more binding, comparable within an allelic series); with HOXB9 [5], 8.41 upbm affinity estimate (log intensity, higher = more binding, comparable within an allelic series).

Values taken from PMC11006913.
